A short description of assay [1]: small molecules captured by biotinylated probe aFSTL3 – biochemical, small-molecule microarray, fluorescence 635/667, stem cell growth factor project, primary screen (AID 1064).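 Also: measures binding of the biotinylated anti-FSTL3 antibody to printed compounds.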 The following applies: higher = more signal.
A short description of assay [2]: binders from COS7 lysate, DM2A8 probe, primary screen, torsin A project, cell lysate, small-molecule microarray, fluorescence 635/667 (AID 1065). The following applies: higher = more signal, COS7 lysate expressing mutant human TOR1A.
A short description of assay [3]: small molecules captured by biotinylated probe aFGF2 – biochemical, small-molecule microarray, fluorescence 635/667, stem cell growth factor project, primary screen (AID 1067).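 Also: measures binding of biotinylated aFGF2 protein to printed compounds on slides; z-score merges feature fluorescence and signal-to-noise across triplicate slides.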 The following applies: higher = more signal.
A short description of assay [4]: small molecules captured by biotinylated probe aFGF10 – biochemical, small-molecule microarray, fluorescence 635/667, stem cell growth factor project, primary screen (AID 1071).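 Also: score merges 667 nm spot intensity and signal to noise from triplicate slides.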 The following applies: higher = more signal.
The target of assay [5] is Neurogenic locus notch homolog protein 2 (Homo sapiens) (UniProt Q04721). As to the kind of experiment: small molecules binding Notch2 protein – biochemical, small-molecule microarray, 635 nm fluorescence, stem cell growth factors, primary screen (AID 1073). The following applies: higher = more signal.
Sequence of Neurogenic locus notch homolog protein 2 (Homo sapiens) (Q04721 whole entry, looked up, canonical isoform): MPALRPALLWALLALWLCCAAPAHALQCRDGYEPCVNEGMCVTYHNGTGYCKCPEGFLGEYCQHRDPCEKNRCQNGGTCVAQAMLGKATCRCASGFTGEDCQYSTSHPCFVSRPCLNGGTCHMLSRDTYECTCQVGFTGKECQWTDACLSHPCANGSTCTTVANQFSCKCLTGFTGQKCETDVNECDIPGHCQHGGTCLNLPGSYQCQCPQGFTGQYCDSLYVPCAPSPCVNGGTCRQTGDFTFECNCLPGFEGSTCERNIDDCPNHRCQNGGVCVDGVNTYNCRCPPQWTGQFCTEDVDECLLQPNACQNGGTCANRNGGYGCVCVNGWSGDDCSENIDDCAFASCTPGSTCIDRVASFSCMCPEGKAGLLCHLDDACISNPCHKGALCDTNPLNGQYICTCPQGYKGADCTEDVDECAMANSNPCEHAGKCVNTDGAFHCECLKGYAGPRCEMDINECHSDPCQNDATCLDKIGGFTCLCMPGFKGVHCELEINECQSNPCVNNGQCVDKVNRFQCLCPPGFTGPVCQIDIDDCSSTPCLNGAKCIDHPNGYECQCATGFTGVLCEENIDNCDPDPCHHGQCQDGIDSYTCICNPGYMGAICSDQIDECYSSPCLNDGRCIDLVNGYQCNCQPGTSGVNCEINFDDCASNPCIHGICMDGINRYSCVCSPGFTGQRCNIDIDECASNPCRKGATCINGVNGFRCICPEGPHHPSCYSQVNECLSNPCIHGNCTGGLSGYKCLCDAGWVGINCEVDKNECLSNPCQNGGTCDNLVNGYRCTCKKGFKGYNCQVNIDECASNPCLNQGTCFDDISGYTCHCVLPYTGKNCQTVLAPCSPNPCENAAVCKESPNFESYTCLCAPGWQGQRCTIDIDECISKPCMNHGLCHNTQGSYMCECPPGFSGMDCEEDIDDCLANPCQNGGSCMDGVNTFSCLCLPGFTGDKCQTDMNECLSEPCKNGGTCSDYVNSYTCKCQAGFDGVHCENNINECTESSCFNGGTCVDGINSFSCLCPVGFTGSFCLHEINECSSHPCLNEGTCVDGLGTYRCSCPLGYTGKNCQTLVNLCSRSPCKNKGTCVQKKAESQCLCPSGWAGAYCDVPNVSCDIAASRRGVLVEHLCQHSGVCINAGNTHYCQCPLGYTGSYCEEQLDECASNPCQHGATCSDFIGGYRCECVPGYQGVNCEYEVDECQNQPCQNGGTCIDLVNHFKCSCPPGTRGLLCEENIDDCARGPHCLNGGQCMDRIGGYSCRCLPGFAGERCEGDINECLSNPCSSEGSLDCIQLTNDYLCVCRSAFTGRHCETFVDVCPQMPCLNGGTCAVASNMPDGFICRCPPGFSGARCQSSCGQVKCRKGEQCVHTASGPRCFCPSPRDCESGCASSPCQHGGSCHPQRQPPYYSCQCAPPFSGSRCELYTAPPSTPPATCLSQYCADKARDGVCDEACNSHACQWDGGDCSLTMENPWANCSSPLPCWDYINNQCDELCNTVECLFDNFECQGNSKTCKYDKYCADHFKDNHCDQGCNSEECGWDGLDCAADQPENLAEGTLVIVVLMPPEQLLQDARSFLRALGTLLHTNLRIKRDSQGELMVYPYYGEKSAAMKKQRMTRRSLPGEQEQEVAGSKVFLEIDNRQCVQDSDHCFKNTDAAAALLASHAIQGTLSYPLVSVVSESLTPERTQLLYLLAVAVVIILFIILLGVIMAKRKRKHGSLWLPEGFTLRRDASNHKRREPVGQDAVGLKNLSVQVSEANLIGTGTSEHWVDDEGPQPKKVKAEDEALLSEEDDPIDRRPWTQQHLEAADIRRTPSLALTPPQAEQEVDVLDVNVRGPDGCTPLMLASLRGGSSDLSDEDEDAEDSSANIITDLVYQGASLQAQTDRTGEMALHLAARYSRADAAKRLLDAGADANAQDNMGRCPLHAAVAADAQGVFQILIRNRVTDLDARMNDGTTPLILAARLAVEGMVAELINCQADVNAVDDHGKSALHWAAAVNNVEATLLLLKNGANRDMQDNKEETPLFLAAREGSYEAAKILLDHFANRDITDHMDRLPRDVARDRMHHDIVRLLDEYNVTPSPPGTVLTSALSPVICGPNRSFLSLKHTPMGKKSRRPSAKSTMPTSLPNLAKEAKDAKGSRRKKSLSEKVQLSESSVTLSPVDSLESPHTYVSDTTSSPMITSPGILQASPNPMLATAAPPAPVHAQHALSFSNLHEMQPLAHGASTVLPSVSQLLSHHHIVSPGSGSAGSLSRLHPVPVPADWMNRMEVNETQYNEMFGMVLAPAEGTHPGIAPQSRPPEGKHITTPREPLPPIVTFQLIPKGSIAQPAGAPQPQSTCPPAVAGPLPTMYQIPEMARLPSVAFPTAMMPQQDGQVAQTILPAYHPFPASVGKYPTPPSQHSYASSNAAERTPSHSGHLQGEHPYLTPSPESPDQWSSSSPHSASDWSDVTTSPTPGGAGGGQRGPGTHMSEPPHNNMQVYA
For assay [6], the target named is Pro-neuregulin-1, membrane-bound isoform (Homo sapiens) (UniProt Q02297). Nature of the assay: small molecules binding neuregulin-1 protein – biochemical, small-molecule microarray, fluorescence 635/667, psychiatric disease protein project, primary screen (AID 1075).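 Also: score combines 667 nm spot fluorescence with signal to noise.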 Conditions: NRG1 binding, 635 nm fluorescence, higher = more signal.
Sequence of Pro-neuregulin-1, membrane-bound isoform (Homo sapiens) (Q02297 whole entry, looked up, the tested form may be a part, canonical isoform): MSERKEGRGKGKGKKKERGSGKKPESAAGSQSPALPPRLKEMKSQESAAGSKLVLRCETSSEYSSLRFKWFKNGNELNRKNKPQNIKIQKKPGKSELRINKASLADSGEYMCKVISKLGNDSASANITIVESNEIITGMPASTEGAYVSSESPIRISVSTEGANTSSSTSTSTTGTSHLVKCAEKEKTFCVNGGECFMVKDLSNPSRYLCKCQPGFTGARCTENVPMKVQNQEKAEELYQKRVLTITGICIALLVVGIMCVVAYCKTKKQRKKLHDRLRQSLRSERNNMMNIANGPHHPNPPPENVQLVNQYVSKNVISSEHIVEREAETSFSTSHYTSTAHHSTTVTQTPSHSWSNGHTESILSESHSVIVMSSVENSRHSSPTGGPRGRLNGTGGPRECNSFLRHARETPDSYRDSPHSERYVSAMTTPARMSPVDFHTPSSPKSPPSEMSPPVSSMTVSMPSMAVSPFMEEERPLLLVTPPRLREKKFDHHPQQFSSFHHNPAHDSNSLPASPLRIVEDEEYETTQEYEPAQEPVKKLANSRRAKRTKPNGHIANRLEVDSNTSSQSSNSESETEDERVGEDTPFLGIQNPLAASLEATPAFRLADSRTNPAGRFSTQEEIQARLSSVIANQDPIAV
Assay [7] concerns Neuregulin-1 EGF-like domain. As to the kind of experiment: small molecules binding NRG1 EGF domain – biochemical, small-molecule microarray, 635 nm fluorescence, primary screen (AID 1081).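 Also: binding of the protein to compounds printed on small-molecule microarray slides.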 Conditions: higher = more signal.
A short description of assay [8]: FRG1 expression reporter modulators in myotubes – cell-based, C2C12 myotubes, firefly/Renilla luciferase, luminescence, FRG1 inhibition for FSHD, primary screen (AID 1084). The following applies: FRG1 promoter luciferase, higher = more signal, called active from +8 up or from −8 down.
Assay [9] is described as follows: small molecules captured by biotinylated probe aFST – biochemical, small-molecule microarray, fluorescence 635/667, stem cell growth factor project, primary screen (AID 1086).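 Also: score merges 667 nm fluorescence with signal-to-noise of each printed compound spot.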 Conditions: higher = more signal.
Assay [10] can be described thus: binders of probe aHhip on microarray, primary screen, stem cell growth factor project, biochemical, small-molecule microarray, fluorescence 635/667 (AID 1087).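 Also: score merges spot fluorescence at 667nm with spot signal to noise ratio.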 The following applies: higher = more signal.

Activity calls are given as the source filed them.

Consider `CC(C)c1ccc(NN2C(C(O)c3cccs3)C=CC3C(=O)N(c4ccccc4)C(=O)C32)cc1` (stereo not given), for which the composite z-score in assay [1] was 0.222; in [2] it was -0.14; in assay [3], 0.117; in assay [4], 0.353; in assay [5], 1.66; in [6], 1.54. The composite z-score in [7] worked out at 1.19; in assay [9] it was 0.979; in assay [10] it was 0.122. In assay [8], the z-score was -1.87 (inactive).
As for `COCCOC(=O)N1C(=O)[C@@]2(c3cc(C#Cc4ccc(OC)cc4)ccc31)[C@H](C(N)=O)[C@H]1C(=O)O[C@H](c3ccccc3)[C@H](c3ccccc3)N1[C@@H]2c1ccc(OCCO)cc1`, the composite z-score was -0.358 in assay [1]; 0.562 in assay [2]; 0.0014 in assay [3]; 0.62 in [4]; 1.17 in assay [5]; 0.869 in assay [6]. The composite z-score in [7] was 1.28; in assay [9], 0.512; in [10], -0.251. Also, in assay [8], the z-score is 0.574 (inactive).
On to `O=C1O[C@H](c2ccccc2)[C@H](c2ccccc2)N2[C@H]1[C@@H](C(=O)NC[C@H](O)c1ccccc1)[C@]1(C(=O)Nc3ccccc31)[C@H]2c1ccccc1OCCO`, for which the composite z-score in assay [1] is 0.0095; in assay [2], 0.142; in [3], -0.0024; in assay [4] it was 0.555; in assay [5] it was 0.0225; in assay [6], 0.851. The figures for the composite z-score in assay [7], in assay [9] and in assay [10] were 1.2, -0.821 and -0.445, respectively. For the same compound, the z-score in [8] is -1.13 (inactive).
As to `[N-]=[N+]=NCc1ccccc1[C@H]1OC(c2ccc(OCCCO)cc2)=N[C@@]1(Cc1ccccc1N=[N+]=[N-])C(=O)N1CCCCC1`, the composite z-score in [1] amounted to 0.398; in [2], 0.221; in assay [3], 0.141; in assay [4] it was 0.263; in assay [5], 1.32; in assay [6] it was 1.32. Besides, the figures for the composite z-score in assay [7], in [9] and in [10] were 1.04, 1.41 and -0.199, respectively. For the same compound, the z-score in assay [8] is -1.6 (inactive).
Turning to `COc1ccc([Si](C)(C)[C@H]2[C@H](CC(=O)N3CCC[C@H]3CO)O[C@@]3(C(=O)N(Cc4ccc(N5C(=O)c6cccc7cccc5c67)cc4)c4ccccc43)[C@@H]2C)cc1`, the composite z-score in assay [1] was -0.276; in assay [2], 0.623; in assay [3] it was -0.071; in assay [4], 0.751; in [5], 0.517; in assay [6], 0.916. Also, the composite z-score in assay [7] was 0.804; in assay [9] it was 0.361; in assay [10], -0.221. Also, the z-score in [8] is -4.19 (inactive).
As for `C=C(COC)C(=O)CC[C@H](OC(=O)c1ccccc1-c1ccccc1C(=O)O)c1ccc(CO)o1`, the composite z-score in [1] is -0.326; in assay [2], -0.192; in [3], -0.128; in assay [4], 0.738; in [5], -0.532; in [6], 0.844. Also, the values for the composite z-score in assay [7], in [9] and in assay [10] were 1.33, -0.118 and -0.0618, respectively. In assay [8], the z-score is -0.362 (inactive).
`CN(C)CCCCCCNC(=O)[C@@H]1C[C@@H]2C(=O)NCC(=O)N2[C@@H]1c1ccc(O)cc1`: the composite z-score is -0.316 in assay [1]; 1.51 in assay [2]; 0.0231 in [3]; 1.26 in assay [4]; 0.194 in assay [5]; 0.504 in [6]. Besides, the composite z-score in [7] turned out to be 1.34; in assay [9] it was 0.92; in [10], 0.107. For the same compound, in [8], the z-score is 2.08 (inactive).
Regarding `O=C(Nc1cc(Br)ccc1C(=O)NCc1cccc(O)c1)c1ccccc1`, the composite z-score is -0.0036 in assay [1]; 0.296 in assay [2]; -0.0144 in [3]; 0.478 in assay [4]; 0.708 in assay [5]; 1.95 in [6]. The values for the composite z-score in assay [7], in assay [9] and in assay [10] were 1.15, 0.395 and -0.318, respectively. The z-score in [8] is -1.07 (inactive).
On to `CN(C)C(=O)[C@@]1(CCC(=O)OC(C)(C)C)COC(c2ccc(OCCCO)cc2)=N1`, for which the composite z-score in assay [1] was 0.0486; in assay [2], 0.0295; in assay [3] it was -0.0598; in [4], 0.448; in [5], 0.675; in assay [6] it was 1.8. The composite z-score in assay [7] is 1.41; in [9], 0.267; in assay [10], -0.189. Further, the z-score in assay [8] was -0.977 (inactive).
In the case of `O=C1CSC(c2cccc([N+](=O)[O-])c2)N1c1ccccc1` (stereo not given), the composite z-score in assay [1] was 0.315; in assay [2], -0.0123; in assay [3] it was -0.0161; in assay [4] it was 0.508; in [5], 0.839; in assay [6], 0.146. Moreover, the values for the composite z-score in assay [7], in [9] and in [10] were 0.979, -0.0692 and -0.0994, respectively. Besides, the z-score in [8] was -0.239 (inactive).
For `CCOC(=O)C1=CC[C@@H](c2ccccc2)N(S(=O)(=O)c2ccc(C)cc2)[C@H]1C=C(C)C`, the composite z-score is -0.259 in assay [1]; 0.644 in assay [2]; 0.119 in [3]; 0.831 in assay [4]; 1.46 in assay [5]; 0.944 in assay [6]. The composite z-score in assay [7] was 0.957; in [9], 1.58; in [10] it was -0.199. The z-score in assay [8] was -2.39 (inactive).
As to `CCOC(=O)C[C@H]1[C@H](OC(=O)Cc2ccc3c(c2)OCO3)[C@@H](NC(=O)c2ccccc2)c2cc(OCCCO)ccc2N1C(=O)c1ccc2ccccc2n1`, the composite z-score was -0.146 in assay [1]; -0.183 in assay [2]; -0.147 in assay [3]; 0.352 in assay [4]; 0.671 in assay [5]; 0.485 in [6]. Besides, the composite z-score in assay [7] is 0.55; in assay [9], 0.0323; in assay [10], -0.175. For the same compound, the z-score in [8] is -4.6 (inactive).
For `COc1cc(C(O)C2C=CC3C(=O)NC(=O)C3N2Nc2ccc(Cl)cc2Cl)cc(OC)c1OC` (stereo not given), the composite z-score is 0.223 in assay [1]; -1.1 in assay [2]; 0.0461 in assay [3]; 0.476 in [4]; 1.63 in assay [5]; 1.72 in assay [6]. In addition, the composite z-score in [7] worked out at 1.21; in [9], 1.7; in [10], 0.203. Besides, the z-score in assay [8] is 1.15 (inactive).
`C[C@@]1([C@@H](NC(=O)c2cccs2)c2ccc(-c3ccccc3)cc2)C[C@H]1C1CCCCC1`: the composite z-score was -0.11 in [1]; -1.29 in assay [2]; -0.428 in assay [3]; -0.376 in assay [4]; -0.41 in assay [5]; 0.783 in [6]. Besides, the results for the composite z-score in assay [7], in [9] and in [10] were -0.253, -0.232 and -0.523, respectively. Besides, in [8], the z-score was 2.66 (inactive).
As for `CCCCC(CC)C(O)C1C=CC2C(=O)NC(=O)C2N1Nc1ccccn1` (stereo not given), the composite z-score in assay [1] is -0.252; in assay [2] it was -0.14; in assay [3], -0.0005; in assay [4], 0.207; in assay [5] it was 1.41; in assay [6], 1.38. Also, the composite z-score in assay [7] was found to be 0.879; in assay [9], 0.245; in assay [10], 0.204. For the same compound, in [8], the z-score is 1.54 (inactive).
